MCF10A rereplic: A quantitative high throughput screen for small molecules that induce DNA re-replication in MCF 10a normal breast cells | MCF 10A DNA re-replication, Hoechst nuclear intensity, 48 h | Potency, µM (highest dose often 46.1 µM), hits mostly activators | actives 2.9% (n = 350,000) | AID 624296, 2012; also: nearly all actives have a fitted effect of over 50% in size
KCNH2 3.1 block: qHTS for Inhibitors of KCHN2 3.1: Mutant qHTS; U2OS KCNH2 3.1, thallium flux FluxOr; active compounds read low; activity change, % (tested at about 1.8 µM); actives 0.95% (n = 340,000);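 active = maximum activity change below -70%; inconclusive = maximum activity change from -70% to -50%; inactive = maximum activity change above -50%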;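 also: thallium influx rate constant from kinetic fluorescence after stimulation buffer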
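Steps: virus added to U2OS suspension (4 h, RT, dark); medium with 10% FBS added, cells plated, 37 C overnight; FluxOr/Red40 loading buffer 45 min RT; stimulation buffer, 2 min kinetic read; rate constant normalized.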
KCNH2 WT inh: qHTS for Inhibitors of KCHN2 3.1: Wildtype qHTS. Voltage-gated inwardly rectifying potassium channel KCNH2 (Homo sapiens), Q12809. U2OS, BacMam KCNH2, thallium flux FluxOr; active compounds read low. activity change, % at 1.84 µM. actives 0.37% (n = 340,000);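 active = maximum activity change below -70%; inconclusive = maximum activity change between -70% and -50%; inactive = maximum activity change above -50%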
Target sequence (Q12809 whole entry, looked up): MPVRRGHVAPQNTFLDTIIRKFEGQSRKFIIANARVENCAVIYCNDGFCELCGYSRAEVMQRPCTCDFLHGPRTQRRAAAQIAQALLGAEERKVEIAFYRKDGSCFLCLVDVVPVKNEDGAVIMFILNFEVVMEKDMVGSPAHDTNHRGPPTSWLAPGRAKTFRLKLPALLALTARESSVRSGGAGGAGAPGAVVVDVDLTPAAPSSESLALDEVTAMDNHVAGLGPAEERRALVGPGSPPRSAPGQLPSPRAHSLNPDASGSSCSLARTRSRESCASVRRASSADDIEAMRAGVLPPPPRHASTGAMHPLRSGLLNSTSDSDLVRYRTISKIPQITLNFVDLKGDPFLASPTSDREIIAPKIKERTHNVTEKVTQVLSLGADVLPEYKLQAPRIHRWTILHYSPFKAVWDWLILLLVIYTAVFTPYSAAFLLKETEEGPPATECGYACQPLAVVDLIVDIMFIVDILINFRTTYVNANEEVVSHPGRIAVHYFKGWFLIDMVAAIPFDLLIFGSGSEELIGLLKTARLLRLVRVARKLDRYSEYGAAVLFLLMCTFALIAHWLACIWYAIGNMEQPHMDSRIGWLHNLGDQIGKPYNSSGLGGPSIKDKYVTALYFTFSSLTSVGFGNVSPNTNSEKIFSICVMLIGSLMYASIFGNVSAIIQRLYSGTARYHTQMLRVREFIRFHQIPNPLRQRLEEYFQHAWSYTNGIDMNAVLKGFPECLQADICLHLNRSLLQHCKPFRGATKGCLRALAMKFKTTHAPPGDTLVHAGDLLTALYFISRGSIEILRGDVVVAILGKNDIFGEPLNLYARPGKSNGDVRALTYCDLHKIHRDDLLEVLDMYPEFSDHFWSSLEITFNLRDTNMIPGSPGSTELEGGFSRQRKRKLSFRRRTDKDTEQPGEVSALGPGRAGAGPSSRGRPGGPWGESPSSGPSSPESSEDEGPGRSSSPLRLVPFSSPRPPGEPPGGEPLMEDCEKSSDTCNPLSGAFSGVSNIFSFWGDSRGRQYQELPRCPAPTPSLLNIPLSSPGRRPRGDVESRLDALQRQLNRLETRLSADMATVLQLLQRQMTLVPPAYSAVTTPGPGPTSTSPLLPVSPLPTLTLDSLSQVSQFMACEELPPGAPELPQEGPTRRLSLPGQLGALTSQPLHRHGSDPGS
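U2OS cells transduced with wild-type KCNH2 virus are loaded with FluxOr dye for 45 min, and thallium flux is measured in kinetic reads before and after stimulation buffer. Rate constants are normalized to DMSO controls.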
KB-V1 cytotox: qHTS assay for MDR1-selective chemotherapeutics: Primary screen using the drug-selected MDR subline cells KB-V1; KB-V1 MDR cells viability, CellTiter-Glo, 72 h; Potency, µM (titrated, usually from 46.1 µM), actives largely listed as cytotoxic; actives 3.4% (n = 400,000); also: nearly all actives have a fitted effect of over 60% in size
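KB-V1, DMEM (no phenol red) + 10% FBS; cpd pin-transferred, titration series; 72 h, 37 degrees C; CellTiter-Glo, luminescence. Data normalized, curve-fit.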
KB-3-1 tox: qHTS assay for MDR1-selective chemotherapeutics: Primary screen using the parental adenocarcinoma cell KB-3-1 | KB-3-1 viability, CellTiter-Glo ATP luminescence, 72 h | actives 1.4% (n = 400,000) | Potency, µM (doses to about 46.1 µM), actives largely listed as cytotoxic; also: nearly all actives have a fitted effect of over 60% in size
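Multi-concentration cytotoxicity screen in KB-3-1 cells grown in DMEM lacking phenol red with 10% FBS. After 72 h at 37 °C with compound, ATP-dependent luminescence was recorded.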
SW480 rereplic: A quantitative high throughput screen for small molecules that induce DNA re-replication in SW480 colon adenocarcinoma cells; SW480 DNA re-replication, Hoechst DNA content imaging, 48 h; Potency, µM (highest dose often 46.1 µM), most hits filed as activators; actives 1.8% (n = 340,000); also: nearly all actives have a fitted effect of over 55% in size
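DNA re-replication was detected as more nuclei of elevated Hoechst intensity after 48 hr exposure to compound (23 nL pinned per well of 250 cells).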
Numbers stand for hits. Hits are enriched below; roughly 7.6% of the tested compounds scored in any of these assays. Unless noted, calls follow the shape of the dose curve; as a rule, active = well fitted curve in the direction sought with a large enough effect; inconclusive = small, poorly fitted or top-dose-only effect, or another doubt; inactive = no such curve, though single readings can be large; an effect the other way counts as inactive or inconclusive.

`CC(Oc1ccc(F)cc1)C(=O)Nc1ccc(N2CCOCC2)cc1N1CCOCC1` (stereo not drawn) gave MCF10A rereplic inactive, KCNH2 3.1 block inactive, KCNH2 WT inh inactive, KB-V1 cytotox inactive, KB-3-1 tox inactive and SW480 rereplic inactive.
CC(C)C(=O)N1CCCC1(C)C(=O)N(C)Cc1cccc2ccccc12 (stereo not drawn) was read as KB-V1 cytotox inactive and KB-3-1 tox inactive.
CCOc1ccc(CCNC(=O)c2cc3c(-c4ccc(OC)c(OC)c4)nn(C)c3s2)cc1OCC was read as KB-V1 cytotox 23µM and KB-3-1 tox inactive.
`COc1ccc(N(CC(=O)Nc2ccc3c(c2)OCCO3)S(=O)(=O)c2c(C)noc2C)cc1` gave MCF10A rereplic inconclusive, KCNH2 3.1 block inactive, KCNH2 WT inh inactive, KB-V1 cytotox 2.9µM, KB-3-1 tox inconclusive and SW480 rereplic inactive.
For CCC(C)(C)n1nnnc1CN(Cc1ccc(Cl)cc1)Cc1ccco1 the results were MCF10A rereplic inconclusive, KCNH2 3.1 block inactive, KCNH2 WT inh inactive, KB-V1 cytotox 23.1µM, KB-3-1 tox 20.6µM and SW480 rereplic inactive.
Screening CCOC(=O)c1ccc(NC(=O)CSc2nnc(-c3cccs3)n2CC)cc1 returned MCF10A rereplic inactive, KCNH2 3.1 block -93, KCNH2 WT inh inactive, KB-V1 cytotox inactive, KB-3-1 tox inactive and SW480 rereplic inactive.
`CC1Cc2cc(S(=O)(=O)NCc3ccccc3)ccc2N1C(=O)C1CC1` (stereo not drawn) gave MCF10A rereplic inactive, KCNH2 3.1 block inactive, KCNH2 WT inh inactive, KB-V1 cytotox inactive, KB-3-1 tox inconclusive and SW480 rereplic inactive.
CCOC(=O)NCc1ccccc1 was read as MCF10A rereplic inactive, KCNH2 3.1 block inactive, KCNH2 WT inh inactive, KB-V1 cytotox inactive, KB-3-1 tox inactive and SW480 rereplic inconclusive.
For CCCc1sc(N/N=C/c2ccccn2)nc1-c1ccc(F)cc1 the results were MCF10A rereplic inactive, KCNH2 3.1 block inactive, KCNH2 WT inh inactive, KB-V1 cytotox 10µM, KB-3-1 tox inconclusive and SW480 rereplic inactive.
Screening COc1cccc(NC(=O)C(Sc2nnc3ccccn23)c2ccccc2)c1 (stereo not drawn) returned MCF10A rereplic inconclusive, KCNH2 3.1 block inactive, KCNH2 WT inh inactive, KB-V1 cytotox 21µM, KB-3-1 tox inactive and SW480 rereplic inactive.
`COc1cccc(NC(=O)CN(C)C(=O)CN2C(=O)NC(C)(c3ccc4ccccc4c3)C2=O)c1` (stereo not drawn) gave MCF10A rereplic inconclusive, KCNH2 3.1 block inactive, KCNH2 WT inh inactive, KB-V1 cytotox inactive, KB-3-1 tox inactive and SW480 rereplic inactive.
CCC(C)Nc1nc(-c2ccccn2)nc2ccccc12 (stereo not drawn) was read as MCF10A rereplic inactive, KCNH2 3.1 block inactive, KCNH2 WT inh inactive, KB-V1 cytotox inconclusive, KB-3-1 tox 15µM and SW480 rereplic inactive.
For COc1ccc(C)cc1NC(=O)Cn1cc(S(=O)(=O)N2CCC(C)CC2)c2ccccc2c1=O the results were KB-V1 cytotox inactive and KB-3-1 tox inactive.
Screening Cc1c(C#N)c(NC(=O)CCl)n(Cc2cccs2)c1C returned MCF10A rereplic inconclusive, KCNH2 3.1 block inactive, KCNH2 WT inh inactive, KB-V1 cytotox inconclusive, KB-3-1 tox inconclusive and SW480 rereplic 5.8µM.
For CCOc1ccc2nc(-c3ccccc3)[nH]c2c1 the results were MCF10A rereplic 5.2µM, KCNH2 3.1 block inactive, KCNH2 WT inh inactive, KB-V1 cytotox inactive, KB-3-1 tox inconclusive and SW480 rereplic 18µM.
`N#C/C(=C(/O)COc1ccc(Cl)cc1)c1nc2ccccc2s1` gave MCF10A rereplic 16µM, KCNH2 3.1 block inactive, KCNH2 WT inh inactive, KB-V1 cytotox 13µM, KB-3-1 tox inconclusive and SW480 rereplic inactive.
CC1(C)CC(N=c2cc(-c3ccccc3)oc3ccc(Cl)cc23)CC(C)(C)N1 was read as MCF10A rereplic inconclusive, KCNH2 3.1 block inactive, KCNH2 WT inh inactive, KB-V1 cytotox inconclusive, KB-3-1 tox 20.6µM and SW480 rereplic inconclusive.
For Cc1ccc(OCC(O)Cn2c(=N)n(CCN3CCCCC3)c3ccccc32)cc1 (stereo not drawn) the results were MCF10A rereplic inconclusive, KCNH2 3.1 block inconclusive, KCNH2 WT inh inactive, KB-V1 cytotox 23.1µM, KB-3-1 tox 20.6µM and SW480 rereplic inconclusive.
O=C(NCCC1CCCCN1S(=O)(=O)c1ccc(F)cc1)C(=O)NCc1ccncc1 (stereo not drawn) was read as MCF10A rereplic inactive, KCNH2 3.1 block inactive, KCNH2 WT inh inactive, KB-V1 cytotox inactive, KB-3-1 tox inactive and SW480 rereplic inactive.
COc1cc(OC)c(C2=NOC(C(=O)Nc3cc(C)nn3-c3ccccc3)C2)cc1Cl (stereo not drawn) was read as MCF10A rereplic inactive, KCNH2 3.1 block inactive, KCNH2 WT inh inactive, KB-V1 cytotox 18.4µM, KB-3-1 tox inactive and SW480 rereplic inactive.
O=C1CSC2(C(=O)N(Cc3ccccc3F)c3ccccc32)N1c1ccc(F)cc1 (stereo not drawn) was read as KB-V1 cytotox 16µM and KB-3-1 tox inconclusive.
Screening Cc1ccc2[nH]c3c(=O)n4c(nc3c2c1)SCC4 returned MCF10A rereplic inconclusive, KCNH2 3.1 block inactive, KCNH2 WT inh inactive, KB-V1 cytotox inconclusive, KB-3-1 tox inactive and SW480 rereplic inactive.
For CCC(C(=O)N(C(C)C)C(C)C)c1ccccc1 (stereo not drawn) the results were MCF10A rereplic inactive, KCNH2 3.1 block -146, KCNH2 WT inh inactive, KB-V1 cytotox inactive, KB-3-1 tox inactive and SW480 rereplic inactive.
`O=C(O)c1ccccc1-c1cn2cc(Cl)ccc2n1` gave MCF10A rereplic inactive, KCNH2 3.1 block inactive, KCNH2 WT inh inactive, KB-V1 cytotox inactive, KB-3-1 tox inactive and SW480 rereplic inactive.
Screening CCNc1ccc(Br)cc(C(=O)/C=C/c2ccc(Cl)cc2Cl)c1=O returned MCF10A rereplic 21µM, KCNH2 3.1 block inactive, KCNH2 WT inh inactive, KB-V1 cytotox 18µM, KB-3-1 tox inconclusive and SW480 rereplic inconclusive.
For CN(Cc1ccccc1Br)C(=O)CN1C(=O)NC2(CCCCCC2)C1=O the results were MCF10A rereplic inconclusive, KCNH2 3.1 block inactive, KCNH2 WT inh inactive, KB-V1 cytotox inactive, KB-3-1 tox inactive and SW480 rereplic inactive.
CCCc1c(C(=O)OCC)nnc2c(-c3ccccc3)c(C)nn12 was read as KB-V1 cytotox inactive and KB-3-1 tox inactive.
`N#Cc1c(C(F)(F)F)cc(-c2cccs2)nc1SCc1ccccc1F` gave KB-V1 cytotox inconclusive and KB-3-1 tox inactive.
Screening Cc1nc2ccccc2n1CC(=O)N/N=C\C=C\c1ccccc1 returned MCF10A rereplic inactive, KCNH2 3.1 block inactive, KCNH2 WT inh inactive, KB-V1 cytotox 20.6µM, KB-3-1 tox inactive and SW480 rereplic inactive.

Screening results (PubChem)
